Unmarked numbers belong to inactive results. Records with an inconclusive call do not appear. Calls of active or inactive are those of the source. Unless noted, the call rests on the fitted dose curve; in most records, active means well fitted curve in the direction sought with a large enough effect in the repeat runs; inconclusive means weak or mixed curves; inactive means no such curve, though single readings can be large; an effect the other way counts as inactive or inconclusive.

Assay [1] in a line: qHTS assay for small molecule agonists of the p53 signaling pathway (AID 651631; calls by dose curve; further: nearly all actives have a fitted effect of over 15% in size). An outline of the steps:
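Stably transfected HCT-116 cells (beta-lactamase behind p53 response elements) get compounds after a 5 h settling period; 16 h later at 37 °C, FRET substrate is loaded and fluorescence read after 2 h.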

Assay [2] can be described thus: qHTS assay for small molecules that induce genotoxicity in human embryonic kidney cells expressing luciferase-tagged ATAD5 (AID 651632). Further: nearly all actives have a fitted effect of over 15% in size. An outline of the steps:
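HEK293T cells carrying a luciferase reporter tagged to ATAD5 were exposed to compound or DMSO vehicle for 16 hr at 37C, 5% CO2. Amplite was added, and after 30 min at room temperature luciferase activity was read as a marker of ATAD5 induction.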

The nature of assay [3]: qHTS assay for small molecule agonists of the p53 signaling pathway - cell viability (AID 651633; calls by dose curve;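 further: p53RE-bla HCT reporter cells with a stable beta-lactamase p53 reporter; series mostly up to about 83 µM; nearly all actives have a fitted effect of over 30% in size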). An outline of the steps: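 p53RE-bla cells, seeded at 4,000 per well and rested 5 h at 37 C/5% CO2, received compounds in DMSO for 16 h at 37 C. CellTiter-Glo was then added, and luminescence was read after 30 min at room temperature to gauge cytotoxicity.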
Assay [4] can be described thus: qHTS assay for small molecules that induce genotoxicity in human embryonic kidney cells expressing luciferase-tagged ATAD5 - cell viability (AID 651634; calls by dose curve; further: nearly all actives have a fitted effect of over 25% in size). An outline of the steps: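 HEK293T cells expressing luciferase-tagged ATAD5 were exposed to compound or DMSO for 15.5 hr at 37C, 5% CO2. Viability was then read as live-cell protease activity by CellTiter-Fluor fluorescence after 30 min at 37C.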

Assay [5] in a line: qHTS assay for small molecule disruptors of the mitochondrial membrane potential - cell viability (AID 720634; calls by dose curve;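 further: human HepG2 liver cancer cells; series mostly up to about 83 µM; nearly all actives have a fitted effect of over 20% in size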). An outline of the steps: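 HepG2 cells seeded overnight at 37 C, then exposed to compound or DMSO for 1 hr at 37 C, 5% CO2. m-MPI dye added, then CellTiter-Glo for 30 min at room temperature; viability read as ATP luminescence.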
A short description of assay [6]: qHTS assay for small molecule disruptors of the mitochondrial membrane potential (AID 720635). Further: potency means the concentration at half of the fitted maximal effect. An outline of the steps: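 HepG2 cells (2,000/well) attached overnight at 37C, then took compound for 1 hr at 37C, 5% CO2. Mito-MPS dye was added for 30 min; fluorescence was read at 490/535 nm (monomers) and 540/590 nm (aggregates).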
Assay [7] is described as follows: qHTS assay to test for compound auto fluorescence at 590 nm (red) in HepG2 cells (AID 720674). An outline of the steps:
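Rose Bengal sodium served as the red fluorophore standard. HepG2 monolayers (overnight attachment, MEM with 10% FBS) were exposed to test compounds for 1 hr at 37 C and read at Ex 540/Em 590 nm.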

Assay [8] is described as follows: qHTS assay to test for compound auto fluorescence at 535 nm (green) in HepG2 cells (AID 720675).
A short description of assay [9]: qHTS assay to test for compound auto fluorescence at 460 nm (blue) in HEK293 cells (AID 720678). An outline of the steps: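 Auto fluorescence in the blue band was quantified as triamterene equivalency. HEK293 cells were seeded at 2,000/well, dosed after a 4-5 hr attachment, and kept overnight at 37C before the 405/460 nm reading.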
Assay [10] can be described thus: qHTS assay to test for compound auto fluorescence at 590 nm (red) in HEK293 cells (AID 720679). An outline of the steps: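 Autofluorescence equivalency to Rose Bengal sodium, 540/590nm, in HEK293 cells exposed overnight to 23 nL compound per well.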
The nature of assay [11]: qHTS assay to test for compound auto fluorescence at 535 nm (green) in HEK293 cells (AID 720680).
Assay [12] is described as follows: qHTS assay to test for compound auto fluorescence at 460 nm (blue) in HEK293 cell free culture (AID 720681). An outline of the steps: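 Test compounds were pinned into cell-free culture medium (DMEM with 10% FBS) and fluorescence was read directly at Ex/Em 405/460 nm. Signals were expressed as fluorescence equivalents of triamterene, with DMSO vehicle as control.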

Assay [13] is described as follows: qHTS assay to test for compound auto fluorescence at 535 nm (green) in HEK293 cell free culture (AID 720682). An outline of the steps: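 Using fluorescein as calibrant, autofluorescence was quantified at 485/535 nm in cell-free DMEM containing 10% FBS after pintool addition of compound or vehicle.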
A short description of assay [14]: qHTS assay to test for compound auto fluorescence at 590 nm (red) in HEK293 cell free culture (AID 720683). An outline of the steps:
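Tox21 10K library compounds were pinned into cell-free DMEM with 10% FBS and fluorescence was read at excitation 540 nm. Activity is expressed as Rose Bengal sodium equivalency.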

Assay [15] is described as follows: qHTS assay to test for compound auto fluorescence at 590 nm (red) in HepG2 cell free culture (AID 720684). An outline of the steps: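 Measured in medium alone (MEM containing 10% FBS) following pintool addition of compound; emission at 590 nm with 540 nm excitation, referenced to Rose Bengal sodium.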
The nature of assay [16]: qHTS assay to test for compound auto fluorescence at 460 nm (blue) in HepG2 cell free culture (AID 720685). An outline of the steps:
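Compound (23 nL) or DMSO pinned into cell-free MEM with 10% FBS; blue fluorescence read at 405/460 nm excitation/emission, expressed as auto-fluorescence equivalency to triamterene.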

Assay [17] in a line: qHTS assay to test for compound auto fluorescence at 460 nm (blue) in HepG2 cells (AID 720687). An outline of the steps: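 Cells (2,000/well in MEM with 10% FBS) attached overnight at 37 C, then were exposed to compound or DMSO for 1 hr at 37 C, 5% CO2. Fluorescence read at Ex/Em 405/460 nm, expressed as triamterene-equivalent signal.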
A short description of assay [18]: qHTS assay to test for compound auto fluorescence at 535 nm (green) in HepG2 cell free culture (AID 720686).
Assay [19] concerns the target Glucocorticoid receptor (Homo sapiens) (UniProt P04150). Briefly: qHTS assay to identify small molecule agonists of the glucocorticoid receptor (GR) signaling pathway (AID 720691; active means well fitted activation curve with a large enough effect in the signal ratio in the repeat runs, not every such curve was filed as active; the % refers to the signal ratio). An outline of the steps:
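GR-bla HeLa cells (beta-lactamase reporter under glucocorticoid response element) were plated 4 h at 37 C/5% CO2, given compounds in DMSO, and incubated 18 h at 37 C. LiveBLAzer B/G FRET substrate was added for 2 h at room temperature, then fluorescence intensity read.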

Assay [20] shares this target. As to the kind of experiment: qHTS assay to identify small molecule antagonists of the glucocorticoid receptor (GR) signaling pathway (AID 720692; active means well fitted inhibition curve with a large enough effect in the signal ratio in the repeat runs, not every such curve was filed as active; the % refers to the signal ratio). An outline of the steps: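 GR-bla HeLa cells (beta-lactamase reporter under glucocorticoid response element) were pre-plated 4 h at 37 C, treated with compounds plus 5 nM dexamethasone (final) for 18 h, then read by LiveBLAzer B/G FRET fluorescence after 2 h.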
On the % scale 0 is the no-effect control and ±100 the full control effect.

Glucocorticoid receptor (Homo sapiens), sequence (P04150 whole entry, looked up): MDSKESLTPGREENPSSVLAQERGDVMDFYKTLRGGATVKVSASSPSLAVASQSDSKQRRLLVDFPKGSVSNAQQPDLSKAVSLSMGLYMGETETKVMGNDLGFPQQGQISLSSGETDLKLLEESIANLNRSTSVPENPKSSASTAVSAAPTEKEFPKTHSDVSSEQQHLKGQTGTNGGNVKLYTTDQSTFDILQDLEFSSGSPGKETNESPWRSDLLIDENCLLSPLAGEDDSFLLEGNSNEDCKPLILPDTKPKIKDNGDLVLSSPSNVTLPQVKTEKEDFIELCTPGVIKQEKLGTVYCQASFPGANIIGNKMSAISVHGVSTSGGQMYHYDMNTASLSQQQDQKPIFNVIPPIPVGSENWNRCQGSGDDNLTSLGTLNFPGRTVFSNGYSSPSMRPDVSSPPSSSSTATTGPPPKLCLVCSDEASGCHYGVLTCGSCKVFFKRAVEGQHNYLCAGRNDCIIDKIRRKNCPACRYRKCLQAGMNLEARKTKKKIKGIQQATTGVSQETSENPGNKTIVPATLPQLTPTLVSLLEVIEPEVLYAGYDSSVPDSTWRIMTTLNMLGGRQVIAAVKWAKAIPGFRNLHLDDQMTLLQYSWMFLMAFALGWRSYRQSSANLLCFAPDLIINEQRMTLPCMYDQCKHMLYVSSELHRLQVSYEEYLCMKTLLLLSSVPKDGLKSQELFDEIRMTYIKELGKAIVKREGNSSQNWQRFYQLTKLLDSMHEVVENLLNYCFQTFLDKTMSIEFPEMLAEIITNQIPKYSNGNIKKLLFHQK

In the case of `CCCCc1ccc(Cl)cc1`, the Potency result in assay [1], in [2] and in assay [6] was “inactive” each time. Further, the compound was called inactive in assay [3], in assay [4], in [5], in assay [7], in [8] and in assay [9]. In addition, the compound was called inactive in assay [10], in assay [11], in assay [12], in assay [13], in [14] and in assay [15]. Further, the compound was classed as inactive in assay [16] and in assay [17].

For the compound `Cc1ccc(O)c([N+](=O)[O-])c1`, the Potency result in assay [1], in assay [2] and in [6] was “inactive” each time. For the same compound, the compound was classed as inactive in [3], in [4], in assay [5], in assay [7], in assay [8] and in [9]. For the same compound, the compound was called inactive in assay [10], in assay [11], in assay [12], in [13], in assay [14] and in [15]. Further, the compound was called inactive in assay [16], in assay [18] and in assay [17].

With `O=C(c1ccccc1)c1cccc(O)c1`, the Potency entry in assay [1] and in [2] was “inactive” throughout. Besides, the compound was called inactive in [3], in [4], in assay [5], in [7], in assay [8] and in assay [9]. For the same compound, the outcome in [10], in assay [11], in assay [12], in assay [13], in [14] and in [15] was inactive. Moreover, the result in assay [16], in assay [18] and in [17] was inactive. The Potency in assay [6] was 27.7 µM (active).

As to `C[C@@H]1CC[C@@]2(OC1)O[C@H]1C[C@H]3[C@@H]4CC[C@H]5C[C@@H](O)CC[C@]5(C)[C@H]4CC(=O)[C@]3(C)[C@H]1[C@@H]2C`, the Potency result in assay [1], in [2] and in [6] was “inactive” throughout. In addition, the result in assay [3], in assay [4] and in assay [5] was inactive. Moreover, in [7], the fluorescence, relative to Rose Bengal is -1.11% [at 18.6 µM]. Also, the values for the fluorescence, % of fluorescein control in [8] and in [18] were -0.248% [at 18.6 µM] and 0.0232% [at 18.6 µM], respectively. Besides, in [9], the fluorescence, % of triamterene is 0.0136% [at 18.6 µM]. The fluorescence, % of fluorescent control is 0.373% [at 18.6 µM] in [10]; 0.012% [at 18.6 µM] in assay [12]; 0.195% [at 18.6 µM] in assay [14]; 0.0653% [at 18.6 µM] in assay [16]; -0.13% [at 18.6 µM] in [17]. Further, the fluorescence, % of fluorescein in assay [11] is -0.0442% [at 18.6 µM]. The activity change in [13] was -0.0372% [at 18.6 µM]. The fluorescence, % of Rose Bengal in assay [15] is 0.0999% [at 18.6 µM].

As to `C=CCOC(=O)CCCCCCCC`, the Potency entry in assay [1], in assay [2] and in assay [6] was “inactive” throughout. Moreover, the compound was called inactive in assay [3], in assay [4], in assay [5], in assay [7], in assay [8] and in assay [9]. The result in assay [10], in [11], in assay [12], in [13], in [14] and in [15] was inactive. Also, the result in assay [16], in [18] and in assay [17] was inactive.

For the compound `CCOCCOCCOC(C)=O`, the Potency result in assay [1], in assay [2], in [6] and in assay [19] was “inactive” each time. Further, the call in assay [3], in assay [4], in [5], in [7], in [8] and in [9] was inactive. The outcome in [10], in [11], in [12], in assay [13], in assay [14] and in assay [15] was inactive. Also, the compound was called inactive in [16], in [18], in [17] and in assay [20].

For `O=C(O)CCC(=O)Nc1ccc(S(=O)(=O)Nc2nccs2)cc1`, the Potency entry in assay [1], in [2], in [6] and in assay [19] was “inactive” throughout. The compound was classed as inactive in assay [3], in assay [4], in [5] and in [20]. For the same compound, the fluorescence, relative to Rose Bengal in assay [7] was -0.131% [at 18.6 µM]. Further, the fluorescence, % of fluorescein control was -0.003% [at 18.6 µM] in assay [8] and 0.022% [at 18.6 µM] in [18]. In assay [9], the fluorescence, % of triamterene is 0.029% [at 18.6 µM]. The fluorescence, % of fluorescent control is -0.0693% [at 18.6 µM] in assay [10]; -0.0604% [at 18.6 µM] in [12]; 0.0244% [at 18.6 µM] in assay [14]; -0.0059% [at 18.6 µM] in assay [16]; -0.0217% [at 18.6 µM] in [17]. Moreover, the fluorescence, % of fluorescein in [11] was 0.032% [at 18.6 µM]. Also, the activity change in assay [13] is 0.0309% [at 18.6 µM]. In assay [15], the fluorescence, % of Rose Bengal is 0.477% [at 18.6 µM].

Values taken from PubChem BioAssay (Tox21).
